Results reported in PubChem BioAssay (NCATS).
Inconclusive results are not listed. Active and inactive are the calls of the source. Calls follow the shape of the dose curve; as a rule, active = well fitted inhibition curve with a large enough effect in the signal ratio, with a control signal flat (not every such curve was filed as active); inconclusive = small, poorly fitted or top-dose-only effect, or effect the other way, or a change in a side signal; inactive = flat fitted curve, though single readings scatter; the % refers to the signal ratio.

What follows are molecules tested against Thyroid hormone receptor beta (Homo sapiens) (UniProt P10828) (assay: qHTS assay for small molecule antagonists of thyroid hormone receptor beta signaling (AID 588547;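 as to activity change % (negative = inhibition): cells stimulated with 0.4 nM T3 agonist during compound exposure; series mostly up to about 77 µM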)). Conditions: TR-UAS-bla HEK293, beta-lactamase ratio, antagonist mode, 18 h.
Description: NIH Chemical Genomics Center [NCGC] U.S. Environmental Protection Agency [EPA] National Institutes of Environmental Health Sciences [NIEHS] National Toxicology Program [NTP] NCGC Assay Overview Thyroid hormone receptor (TR) belongs to nuclear hormone receptor superfamily. There are two subtypes for TR: TR-alpha and TR-beta. TR-beta plays a major role in regulating plasma cholesterol levels and it mediates the biological activities of thyroid hormone. Screening environmental chemicals on TR-beta signaling will provide important information for the mechanism of compound action.
NCGC Assay Protocol Summary Using a beta-lactamase reporter-gene under control of the TR response element, a cell-based assay [GeneBLAzer TR-UAS-bla-GripTite assay developed by Invitrogen] was used to measure TR-beta signaling in antagonist mode. TR-UAS-bla-GripTite HEK 293 cells were used with assay medium containing 2% charcoal/dextran FBS, 0.1 mM NEAA and 1 mM sodium pyruvate. The assay was performed in clear bottom black Greiner 1536-well plates. Library compounds were measured for their ability to inhibit the reporter gene activity. Compounds were screened in a titration series in 1536-well format. The fluorescence intensity (405 nm excitation, 460/530 nm emission) was measured using an EnVision plate reader. […] Concentration-response titration points for each compound were fitted to the Hill equation yielding concentrations of half-maximal inhibition (IC50) and maximal response (efficacy) values. qHTS protocol for TR-beta beta-lactamase assay in antagonist mode [Step] [Parameter] [Value] [Description] 1. Reagent; 5 uL; 2500 cells/well 2. Incubation; 37 C for 4 hrs 3. Compounds; 23 nL; 0.59 nM to 92 uM 4. Controls (DMSO); 23 nL 5. Agonist (Stimulator); 1uL; T3 at 0.4nM (final) concentrations 6. Incubation; 37 C for 18 hrs 7. Detection reagent; 1 uL of CCF4-dye 8. Incubation; RT for 2 hrs 9. Detection; Fluorescence; Envision plate reader
% is scaled to controls: 0 for no effect and ±100 for the full control effect; potency is read from the fitted curve at half-maximal effect.

Chain of Thyroid hormone receptor beta (Homo sapiens) (P10828 whole entry, looked up): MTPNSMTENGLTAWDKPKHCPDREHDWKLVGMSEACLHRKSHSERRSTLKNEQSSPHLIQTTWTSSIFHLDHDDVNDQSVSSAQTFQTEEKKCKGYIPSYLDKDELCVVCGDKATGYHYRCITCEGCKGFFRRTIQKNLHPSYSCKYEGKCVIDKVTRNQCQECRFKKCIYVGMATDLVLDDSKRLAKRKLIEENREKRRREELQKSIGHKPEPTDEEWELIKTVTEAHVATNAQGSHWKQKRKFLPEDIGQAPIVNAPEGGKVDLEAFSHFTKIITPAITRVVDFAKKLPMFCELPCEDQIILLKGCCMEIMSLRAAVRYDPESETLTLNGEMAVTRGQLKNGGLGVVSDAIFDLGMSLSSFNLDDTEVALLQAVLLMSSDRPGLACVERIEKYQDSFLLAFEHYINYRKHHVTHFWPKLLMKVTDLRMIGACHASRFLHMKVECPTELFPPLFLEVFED

SMILES | activity change % (negative = inhibition) | Potency
CC(C)Oc1cc(-n2nc(C(C)(C)C)oc2=O)c(Cl)cc1Cl | -6.22% (inactive) | –
FC(F)(F)c1ccc(OCCCOc2c(Cl)cc(OCC=C(Cl)Cl)cc2Cl)nc1 | 2.93% (inactive) | –
COC(=O)N(OC)c1ccccc1COc1ccn(-c2ccc(Cl)cc2)n1 | – | 6.31 µM (active)
COc1cccc(C(=O)NN(C(=O)c2cc(C)cc(C)c2)C(C)(C)C)c1C | -4.61% (inactive) | –
O=S(=O)(O)C(F)(F)C(F)(F)C(F)(F)C(F)(F)C(F)(F)C(F)(F)F | 23.1% (inactive) | –
CCOP(=S)(NC(C)C)Oc1ccccc1C(=O)OC(C)C (stereo not given) | 1.38% (inactive) | –
C#CC(C)(C)NC(=O)c1cc(Cl)cc(Cl)c1 | 3.53% (inactive) | –
O=C(O)C1(O)c2ccccc2-c2ccc(Cl)cc21 (stereo not given) | -1.32% (inactive) | –
O=C1NCCN1Cc1ccc(Cl)nc1 | 2.45% (inactive) | –
CN/C(=N\[N+](=O)[O-])NCc1cnc(Cl)s1 | -15.1% (inactive) | –
CC(=O)[C@H]1[C@H](C#N)C[C@H]2[C@@H]3CC=C4C[C@@H](O)CC[C@]4(C)[C@H]3CC[C@@]21C | 6.3% (inactive) | –
CC(C)N(C(=O)SCC(Cl)=C(Cl)Cl)C(C)C | -15.2% (inactive) | –
CC(C)[C@H](C(=O)O[C@H](C#N)c1cccc(Oc2ccccc2)c1)c1ccc(Cl)cc1 | -0.522% (inactive) | –
CCNc1nc(NC(C)(C)C)nc(SC)n1 | 6.54% (inactive) | –
CC1(C)CC/C(=C\c2ccc(Cl)cc2)C1(O)Cn1cncn1 (stereo not given) | -0.512% (inactive) | –
COP(=O)(OC)OC(Br)C(Cl)(Cl)Br (stereo not given) | -62.2% (inactive) | –
CCOP(=S)(OCC)Oc1cnc2ccccc2n1 | -0.975% (inactive) | –
CC(C)C1(C)N=C(c2nc3ccccc3cc2C(=O)O)NC1=O (stereo not given) | 9.94% (inactive) | –
O=C=Nc1ccc(Cl)cc1 | -1.95% (inactive) | –
CCN(CC)C(=O)C(C)Oc1cccc2ccccc12 (stereo not given) | -8.01% (inactive) | –

SMILES | activity change % (negative = inhibition) | Potency
CCOP(=S)(OCC)OC(Cl)C(Cl)(Cl)Cl (stereo not given) | 7.52% (inactive) | –
CC(O)CN(CC(C)O)CC(C)O (stereo not given) | 25% (inactive) | –
ClC1=C(Cl)C2(Cl)C3C4OC4C(Cl)C3C1(Cl)C2(Cl)Cl (stereo not given) | 16.3% (inactive) | –
O=C(NC(=O)c1c(F)cccc1F)Nc1ccc(Cl)cc1 | -1.34% (inactive) | –
CCCCOC(=O)[C@@H](C)Oc1ccc(Oc2ccc(C#N)cc2F)cc1 | 0.16% (inactive) | –
CNC(=O)O/N=C(\C)SC | -8.81% (inactive) | –
COP(=S)(OC)Oc1c(Cl)cc(C)cc1Cl | 7.32% (inactive) | –
CCOP(=O)(SC(C)CC)SC(C)CC (stereo not given) | -3.53% (inactive) | –
C#CCN1C(=O)COc2cc(F)c(N3C(=O)C4=C(CCCC4)C3=O)cc21 | -4.79% (inactive) | –
CN/C(=N/[N+](=O)[O-])NCC1CCOC1 (stereo not given) | -1.83% (inactive) | –
CCNc1nc(Cl)nc(NC(C)(C)C)n1 | -28% (inactive) | –
CCCCCCCCCCCCN(C)C | -6.18% (inactive) | –
CNC(=O)N(C)c1nc2ccccc2s1 | 9.18% (inactive) | –
CCOP(=O)(OCC)OP(=O)(OCC)OCC | 15.3% (inactive) | –
O=C(CCl)c1ccccc1 | -10.9% (inactive) | –
N#CCNC(=O)c1cnccc1C(F)(F)F | 15.2% (inactive) | –
CC(Oc1cccc(Cl)c1)C(=O)O (stereo not given) | 10.2% (inactive) | –
OC(Cn1cncn1)(c1ccc(F)cc1)c1ccccc1F (stereo not given) | 10.3% (inactive) | –
CC1=NNC(=O)N(/N=C/c2cccnc2)C1 | -22% (inactive) | –
Cc1nc(N(C)C)nc(OC(=O)N(C)C)c1C | -14.4% (inactive) | –
